# NPR1 antag: antagonists of human natriuretic peptide receptor Npr1. P16066. HEK293 hNpr1 GloSensor cGMP, ANP-stimulated luminescence. Potency, µM (titrated, usually from 46.3 µM), without a hit: at the top dose activity change, negative = inhibition, most hits filed as inhibitors. 76,000 compounds, 1.6% hits; calls by dose curve; further: on the % scale 0 is the no-effect control and ±100 the full control effect; nearly all actives have a fitted effect of over 60% in size
#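 HEK293 cells stably expressing human Npr1 and cGMP GloSensor pGS-40F, loaded 2 h with 2% GloSensor reagent, given compound 30 min at room temperature. Luminescence read before and 20 min after 0.1 nM hNppA.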
# HEK cytotox: kills HEK 293 cells. HEK 293 viability, ATP luminescence (CellTiter-Glo), 48-72 h. Potency, µM (series often up to 115 µM), without a hit: at the top dose activity change, negative = cytotoxicity, actives largely listed as inhibitors. 94,000 compounds, 6.6% hits; further: on the % scale 0 is the no-effect control and ±100 the full control effect; nearly all actives have a fitted effect of over 60% in size
#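 CellTiter-Glo luminescence (cellular ATP) was read after 48 or 72 hr of compound exposure at 37 degree Celsius. Cells were HEK 293 plated at 250 cells/well.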
# Luciferase inh: Photinus pyralis luciferase inhibition. P08659. purified P. pyralis luciferase, luminescence, biochemical. Potency, µM (titrated, usually from 115 µM), usual class: inhibitors. 76,000 compounds, 2.5% hits. AID 1347043; further: on the % scale 0 is the no-effect control and ±100 the full control effect; nearly all actives have a fitted effect of over 65% in size
# Target sequence (P08659 whole entry, looked up): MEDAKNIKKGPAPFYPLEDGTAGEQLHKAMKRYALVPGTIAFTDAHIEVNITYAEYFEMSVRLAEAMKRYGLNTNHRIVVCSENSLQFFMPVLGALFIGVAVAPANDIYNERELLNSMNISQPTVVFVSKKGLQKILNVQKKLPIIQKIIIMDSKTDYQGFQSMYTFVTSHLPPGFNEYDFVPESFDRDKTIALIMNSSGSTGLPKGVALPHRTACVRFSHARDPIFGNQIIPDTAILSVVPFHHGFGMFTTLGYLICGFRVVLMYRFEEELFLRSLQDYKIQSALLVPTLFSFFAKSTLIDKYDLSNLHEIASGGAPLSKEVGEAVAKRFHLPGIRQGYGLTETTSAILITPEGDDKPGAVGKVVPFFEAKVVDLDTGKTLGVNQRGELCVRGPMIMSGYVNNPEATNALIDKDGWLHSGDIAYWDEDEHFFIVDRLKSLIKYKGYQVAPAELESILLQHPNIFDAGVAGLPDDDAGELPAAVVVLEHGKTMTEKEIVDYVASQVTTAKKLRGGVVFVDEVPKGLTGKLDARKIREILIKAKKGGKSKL
#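 Luminescence read by CCD imaging after purified firefly luciferase (10nM final) was added to substrate buffer holding 10uM D-luciferin and 10uM ATP, pH 7.5, pre-dosed with compound.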
# NIH3T3 tox: kills NIH 3T3 cells. NIH 3T3 viability, CellTiter-Glo ATP luminescence, 48-72 h. Potency, µM (series often up to 96.7 µM), for the others: at the highest dose activity change, negative = cytotoxicity, usual class: inhibitors. 94,000 compounds, 4.3% hits. AID 1345082; further: on the % scale 0 is the no-effect control and ±100 the full control effect; nearly all actives have a fitted effect of over 55% in size
#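 NIH 3T3 cells at 400 cells/well received 23 nL of compound by pintool and were incubated 48 or 72 h at 37 °C. Viability was read as ATP-coupled CellTiter-Glo luminescence.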
# Npr1 antag conf: confirmation of human Npr1 natriuretic peptide receptor antagonists; shares compounds with NPR1 antag; HEK293 hNpr1 cGMP GloSensor luminescence, ANP-stimulated; Potency, µM (doses to about 57.6 µM), without a hit: top-dose activity change, negative = inhibition, actives largely listed as inhibitors; 1,400 compounds, 76% hits; calls by dose curve; further: nearly all actives have a fitted effect of over 70% in size
# Npr2 selectivity: hNpr2 antagonism, selectivity versus Npr1; shares compounds with NPR1 antag; HEK293 hNpr2 GloSensor cGMP luminescence, CNP-stimulated; Potency, µM (highest dose often 57.6 µM), for the others: top-dose activity change, negative = inhibition, most hits filed as inhibitors; 1,400 compounds, 67% hits; AID 1347046; calls by dose curve; further: nearly all actives have a fitted effect of over 70% in size
# FLuc counter: inhibits firefly luciferase, false Npr1 antagonist flag; shares compounds with NPR1 antag; purified FLuc enzyme, luminescence, Km substrate; Potency, µM (highest dose often 57.6 µM), for the others: at the top dose activity change, negative = inhibition, actives largely listed as inhibitors; 1,400 compounds, 0.7% hits; AID 1347047; further: 0% is about no effect
# GloSensor cGMP: control cell line activity, Npr1 antagonist counter-screen; 1,400 compounds, 69% hits; shares compounds with NPR1 antag; Potency, µM (series often up to 57.6 µM), for the others: at the top dose activity change, negative = inhibition, usual class: inhibitors; HEK293 GloSensor cGMP, SNP-stimulated, luminescence; calls by dose curve; further: on the % scale 0 is the no-effect control and ±100 the full control effect; nearly all actives have a fitted effect of over 70% in size
# Starred values were filed as active, the others as inactive; i = inactive; ? = inconclusive; . = no result shown; ! = repeats disagree; [ ] = another dose, or the depositor's remark. Shown are actives, neighbours in structure and some others; about 11% of the full set was active somewhere. Unless noted, the call rests on the fitted dose curve; in most records, active means well fitted curve in the direction sought with a large enough effect; inconclusive means small, poorly fitted or top-dose-only effect, or another doubt; inactive means no such curve, though single readings can be large; an effect the other way counts as inactive or inconclusive. Potency means the concentration at half of the fitted maximal effect.
SMILES,NPR1 antag,HEK cytotox,Luciferase inh,NIH3T3 tox,Npr1 antag conf,Npr2 selectivity,FLuc counter,GloSensor cGMP
COc1ccc(C2Cn3nnc(C(=O)N4CCN(C(=O)Cc5ccc(F)cc5)CC4)c3CO2)cc1 (stereo not drawn),8.9µM*,?,i,-10%,14µM*,15µM*,0%,14µM*
CCCCCCN(CCC(=O)NCCc1ccccc1)C(=O)c1cc(C)oc1C,16µM*,8.9µM*,i,?,?,?,-21%,?
O=C(NCCC1CCN(Cc2ccccc2)CC1)C1CCN(c2cnn(Cc3ccccc3)c(=O)c2)C1 (stereo not drawn),-20%,?,i,?,.,.,.,.
COc1ccc(C2Cn3nnc(C(=O)N4CCN(C(=O)c5ccc(F)cc5Cl)CC4)c3CO2)cc1 (stereo not drawn),11µM*,?,i,-26%,22µM*,22µM*,0%,19µM*
CC(=O)N1CCN(c2nc3c(s2)CC(C(=O)Nc2cccc(C(C)(C)C)c2)CC3)CC1 (stereo not drawn),18µM*,?,i,?,12µM*,15µM*,27%,11µM*
COc1ccc(NC(=O)N2CCCC(c3noc(COc4ccccc4F)n3)C2)c(C)c1 (stereo not drawn),?,?,i,?,.,.,.,.
CN(C)C(=O)c1cc2c(s1)CCC(C(=O)N1CCN(c3cccc(Cl)c3)CC1)C2 (stereo not drawn),?,?,i,?,22µM*,19µM*,2%,15µM*
COc1c[nH]c(CN2CCCC(CCc3ccccc3C)C2)cc1=O (stereo not drawn),0%,-26%,i,-11%,.,.,.,.
O=C(NC1CCCCC1)C1CCCN1C(=O)c1cccc(-c2cccnc2)c1 (stereo not drawn),.,-16%,.,-23%,.,.,.,.
Nc1ncccc1CN1CCC2(CC1)COCCN2C(=O)OCc1ccccc1,7.9µM*,?,i,?,11µM*,11µM*,2%[86.2 µM],11µM*
Cc1nc(CN(C)C(=O)c2cc(Cn3c(C)nc4ccccc43)on2)cs1,10µM*,?,i,?,19µM*,17µM*,1%,14µM*
O=C(Nc1cccc(-c2nnc3n2CCCC3)c1)C1CCCC1,1%,11%,i,i,.,.,.,.
COCCCNC(=O)c1cc2c(=O)[nH]c(C)cn2n1,4%,3%,?,i,.,.,.,.
CCOC(=O)C1=CN(CC(=O)Nc2c(C)cc(C)cc2C)S(=O)(=O)N=C1C,11µM*,?,i,-19%,24µM*,?,0%,27µM*
c1ccc2ncc(CNC[C@H]3COCc4nc5ccccc5n43)cc2c1,20µM*,?,i,?,31µM*,31µM*,1%[86.2 µM],28µM*
CC(C)NC(=O)c1cc(-c2ccccc2C(F)(F)F)nc2c1cnn2C,.,-13%,.,?,.,.,.,.
COc1ccc(-c2noc(CC3CCN(C(=O)c4cc(Cl)ccc4F)CC3)n2)cc1,7.1µM*,40µM*,i,?,9.7µM*,11µM*,0%,9.7µM*
COc1cccc(-c2cc(C3CCN(S(=O)(=O)c4ccc(C(C)=O)cc4)CC3)[nH]n2)c1,14µM*,?,i,?,24µM*,24µM*,-2%,24µM*
COc1ccc(-c2cccc(COc3ccc4c(cnn4CC[S+](C)(=O)[O-])c3)c2)cc1,-30%[70.6 µM],?,?,?,.,.,.,.
COCCNc1ncc(-c2cccc(C(C)=O)c2)c2c1OCC2,0%[70.6 µM],?,?,?,.,.,.,.
O=C(C1CCN(c2nc3ncccc3o2)CC1)N1CCN(Cc2ccccc2)CC1,.,?,.,-25%,.,.,.,.
CN(Cc1ccco1)C(=O)Cc1cccn1-c1ccc(F)cc1,-20%,-23%,i,4%,.,.,.,.
COc1ccc(-c2cccc(C(=O)N3CCN(C(=O)Cc4ccc(F)cc4)CC3)c2)nn1,.,-27%,.,-23%,.,.,.,.
c1csc(-c2ccnc(N[C@H]3CO[C@H]4[C@@H]3OC[C@@H]4NCC3CCCCC3)n2)c1,7.9µM*,?,i,32µM*,11µM*,18µM*,1%[86.2 µM],9.9µM*
Cc1ccc(C(=O)N2CCN(c3cc(-c4ccc(Cl)cc4)[nH]n3)CC2)cc1F,18µM*,?,i,?,27µM*,22µM*,1%,24µM*
SMILES,NPR1 antag,HEK cytotox,Luciferase inh,NIH3T3 tox,Npr1 antag conf,Npr2 selectivity,FLuc counter,GloSensor cGMP
COCc1nc(-c2ccc(OC3CN(C(=O)NCc4ccc(OC)cc4)C3)cc2)no1,?,-32%,i,?,24µM*,?,-2%,19µM*
COc1ccc(CC(=O)N2CCC(Cc3nc(-c4ccccc4)no3)CC2)cc1Cl,13µM*,?,i,35µM*,24µM*,27µM*,2%,24µM*
CNC(=O)[C@H]1C[C@]2(CCCCN(CCO)C2=O)N(C(=O)c2cccc(OC)c2)[C@H]1c1ccco1,.,-33%,.,?,.,.,.,.
O=C(c1cccnc1)N1CCN(c2ccc3nnc(C4CC4)n3n2)CC1,.,2%,.,-26%,.,.,.,.
O=C(CN1C(=O)NC(c2ccc(Cl)cc2)C2=C1COC2=O)Nc1ccc2c(c1)OCCO2 (stereo not drawn),-19%,?,?,?,.,.,.,.
O=C1NC2(CCN(C(=O)c3ccccn3)CC2)COc2ccccc21,?,-15%[172 µM],i,3%[138 µM],?,25µM*,-14%[86.2 µM],12%[86.2 µM]
CCOc1ccc(CN2CCN(c3nc4ccccc4o3)CC2CCO)cc1 (stereo not drawn),14µM*,35µM*,i,-17%,22µM*,24µM*,-2%,22µM*
